IDE act: activators of human insulin-degrading enzyme in cells; P14735; HEK cells, FAbeta-B cleavage, fluorescence polarization; 0% vehicle, 100% cell-free pure enzyme wells; activation, % at 5.96 µM; 340,000 tested, 0.073% active; AID 493087;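 active = activation above the mean of all tested compounds plus 3 SD, set per screening campaign, cut at about 17% in these data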
LANA-H2B inh: blocks KSHV LANA binding to histone H2A/H2B | Q9QR71 | cell-free LANA-H2A/H2B peptide, fluorescence polarization | AID 2629 | inhibition, % (concentration not given with the values) | 320,000 tested, 0.6% active; in the data active = inhibition mostly above about 10%, no sharp cut-off; inactive = mostly below about 6.7%
IDE cell inh: cellular human IDE inhibition; 320,000 tested, 0.41% active; inhibition, % at 5.59 µM; P14735; AID 434962; HEK cells, FAbetaB cleavage, fluorescence polarization;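 active = percent inhibition above the average of all tested compounds plus 3 SD, set per screening campaign, cut at about 16% in these data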;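 also: IDE supplied by intact live HEK cells; FP after avidin binding of uncleaved biotin substrate so inhibition keeps polarization high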
Mot1-301 SUMO: blocks SUMOylation pathway, rescuing yeast Mot1-301 growth. S. cerevisiae Mot1-301 growth rescue, ATP luminescence, 38.5C; percent above DMSO median, 100 means doubled. growth rescue, % at 18.8 µM. 320,000 tested, 1% active;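 active = every valid replicate shows activation above 250% relative to neutral control wells; inactive = the rest, any valid replicate at or below 250%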
HDAC3 inh: blocks human histone deacetylase 3 | O15379 | recombinant HDAC3, fluorogenic peptide/trypsin coupled, fluorescence | 320,000 tested, 0.15% active | inhibition, % at 8.3 µM; in the data active = inhibition above about 26%, passing the limit was not always enough
IDE inh confirm: confirmation of human insulin-degrading enzyme inhibitors in cells. shares compounds with IDE cell inh. HEK cells, FAbetaB cleavage, fluorescence polarization. inhibition, % at 5.59 µM. 1,200 tested, 51% active. AID 435028;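 active = mean inhibition across triplicate wells above the cutoff set by the earlier primary insulin-degrading enzyme screen, cut at about 16% in these data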
HEK cytotox: HEK cell cytotoxicity, counter-screen for IDE inhibitors. 1,200 tested, 28% active. inhibition, % at 5.59 µM. shares compounds with IDE cell inh. HEK293 cytotoxicity, ATP luminescence. AID 449730; in the data active = inhibition above about 22%
FP fluor counter: fluorescence interference counter-screen for IDE inhibitors; shares compounds with IDE cell inh; FP counterscreen for fluorescent artifacts, IDE probe project; IC50, µM; 30 tested, under 10 active; AID 588718; call rule not given here
Of the large screens only hits and unclear results are named; the others gave an inactive call (follow-up assays come after a bar, where shown). Hits are enriched below; roughly 2.1% of the tested compounds scored in any of these assays.

COc1ccc(CCNC(=O)[C@H](CC(C)C)NC(=O)N2CCn3c2nc2ccccc23)cc1OC	none
O=C(CSc1nnc(-c2cccc(Cl)c2)n1Cc1ccco1)Nc1ccc2cn[nH]c2c1	none (no result: IDE act, LANA-H2B inh, IDE cell inh, Mot1-301 SUMO, HDAC3 inh) | FP fluor counter inactive
COc1ccc(Nc2nc(-c3sc(C)nc3C)cs2)c(OC)c1	IDE cell inh 21 | IDE inh confirm inactive | HEK cytotox 62
CCCN1CN=C(Nc2nc3ccccc3o2)NC1	none (no result: IDE act)
CC(C)C(=O)NNc1ccccc1	none
CCCC1(C(=O)OC)NC(c2ccc(OC)cc2OC)C2C(=O)N(c3cccc(C(C)=O)c3)C(=O)C21 (stereo not given)	none
Oc1cccc2ccc(Nc3ccccn3)nc12	IDE cell inh 25 | IDE inh confirm inactive | HEK cytotox 45
Cc1nc2ccc(S(=O)(=O)NC(C(=O)N3CCCC3)C(C)C)cc2s1 (stereo not given)	none (no result: LANA-H2B inh, Mot1-301 SUMO, HDAC3 inh)
Cc1cc(NC(=O)CSc2nc3cc(Cl)ccc3o2)no1	none
O=C(NCC1CCCO1)c1ccc(COc2ccc(Br)cc2)cc1 (stereo not given)	IDE cell inh 22 | IDE inh confirm inactive | HEK cytotox 24
CN1C2CCC1/C(=C/c1cccn1C)C(=O)/C2=C\c1cccn1C	IDE cell inh 44 | IDE inh confirm 72 | HEK cytotox inactive
CN(C)C(=O)c1ccc(NC(=O)COC(=O)C2(c3ccccc3)CCCC2)cc1	none
COc1cc(/C=C(\C#N)C(=O)c2c[nH]c3ccccc23)cc(OC)c1O	IDE cell inh 38 | IDE inh confirm 159 | HEK cytotox inactive
COc1cc(OC)c(OC)cc1/C=C1\Oc2cc(OS(C)(=O)=O)ccc2C1=O	IDE cell inh 20 | IDE inh confirm 18 | HEK cytotox inactive
Cc1ccc2c(c1)C1NC(=S)NC(C)(O2)C1C(=O)Nc1ccc(Cl)cc1 (stereo not given)	IDE cell inh 17 | IDE inh confirm inactive | HEK cytotox inactive
CNS(=O)(=O)c1ccc(C(=O)NCC(=O)NCCC(c2ccccc2)c2ccccc2)cc1	none
Cc1ccc2[nH]c3c(NCc4ccco4)ncnc3c2c1	IDE cell inh 65 | IDE inh confirm 53 | HEK cytotox 53
COCCN(CC(=O)Nc1cccc(C)c1C)C(=O)Cn1cnc2ccccc2c1=O	none (no result: LANA-H2B inh, IDE cell inh, Mot1-301 SUMO, HDAC3 inh)
COc1ccc(-n2cccc2C=O)cc1OC	none
O=C(Nc1ccc(Cl)cc1)P(=O)(O)c1ccccc1	none (no result: LANA-H2B inh, IDE cell inh, Mot1-301 SUMO, HDAC3 inh)
CN(C)c1ccc(/C=C2\SC(N3CCCCC3)=NC2=O)cc1	IDE cell inh 16 | IDE inh confirm 27 | HEK cytotox inactive
Cc1cc2nc(-c3ccc(SCc4ccc(C#N)cc4)nc3)[nH]c2cc1C	IDE cell inh 17 | IDE inh confirm inactive | HEK cytotox inactive
O=C(CSc1nnc(-c2cccc(Cl)c2)n1Cc1ccco1)c1ccc2ccccc2c1	none (no result: IDE act, LANA-H2B inh, IDE cell inh, Mot1-301 SUMO, HDAC3 inh) | FP fluor counter inactive
ClC(Cl)(c1nnnn1-c1ccccc1)c1nnnn1-c1ccccc1	IDE cell inh 60 | IDE inh confirm inactive | HEK cytotox 121
CN1CCS/C1=C/C=C1\SC(=S)N(CC(=O)O)C1=O	IDE cell inh 60 | IDE inh confirm 75 | HEK cytotox inactive
CCOCCCNc1ncnc2c1[nH]c1ccccc12	IDE cell inh 21 | IDE inh confirm inactive | HEK cytotox 38
CCc1ccc(C(=O)N/N=C/c2ccc(Cl)cc2Cl)nc1	LANA-H2B inh 40, IDE cell inh 18 (no result: IDE act) | IDE inh confirm inactive | HEK cytotox inactive
Cc1cccc(N2C(=O)c3cccc4c(N)ccc(c34)C2=O)c1	LANA-H2B inh 61, IDE cell inh 73, HDAC3 inh inconclusive | IDE inh confirm 96 | HEK cytotox inactive
O=C(CNC(=O)c1ccc(Br)o1)Nc1cccc(S(=O)(=O)N2CCCC2)c1	none
CC(C)C[C@H]1CN=C(Nc2ccccc2)N1CCC1CCCC1	none
COc1cc2c(cc1NC(=O)COC(=O)[C@@H](NC(=O)c1ccccc1F)C(C)C)oc1ccccc12	none
O=C(Nc1ccc(C(F)(F)F)cc1Cl)c1ccc(Cn2cc(Br)cn2)o1	IDE cell inh 17 | IDE inh confirm inactive | HEK cytotox inactive
O=C(NCc1ccc2c(c1)OCO2)C(=O)Nc1cc2c3c(c1)CC(=O)N3CCC2	none
CC(=O)c1ccc(N2CCN(C(=O)c3cc(S(=O)(=O)N4CCOCC4)ccc3C)CC2)cc1	none
CCc1cccc(NC(=S)Nc2cccc3ccccc23)c1	none
COc1cc(OC)c(OC)cc1/C=C1\Oc2cc(OCC(=O)N3Cc4ccccc4C[C@H]3C(=O)O)ccc2C1=O	IDE cell inh 62 | IDE inh confirm 106 | HEK cytotox inactive
c1ccc(CCn2cccc2)nc1	none (no result: LANA-H2B inh, IDE cell inh, Mot1-301 SUMO, HDAC3 inh)
O/C=c1\ccc2cccc3nc(C(F)(F)F)nc1c23	IDE cell inh 26 | IDE inh confirm 103 | HEK cytotox 41
Cc1cccc(-c2nnc(SCc3nc4ccccc4[nH]3)n2Cc2ccco2)c1	IDE cell inh 37 | IDE inh confirm 31 | HEK cytotox inactive | FP fluor counter inactive
CCOc1ccc2nc(SCC3CC3(Cl)Cl)[nH]c2c1 (stereo not given)	IDE cell inh 16 | IDE inh confirm inactive | HEK cytotox 29
CCCn1c(Nc2nc3ccccc3n2C)nc2ccccc21	IDE cell inh 32 | IDE inh confirm 24 | HEK cytotox inactive
S=c1nccc(-c2ccc3c(c2)CCO3)[nH]1	IDE cell inh 30 | IDE inh confirm inactive | HEK cytotox inactive
COc1ccccc1CNCC(c1ccccc1)c1ccccc1	none
CCS(=O)(=O)c1nn2c(N)c(/C=C3/C=CC(=O)C(OC)=C3)c(=O)nc2s1	IDE cell inh 24 | IDE inh confirm 157 | HEK cytotox inactive
Nc1nc(N)nc(-c2cc(Cl)ccc2Cl)n1	none
O=C(Nc1ccccc1N1CCOCC1)c1ccc2nc[nH]c2c1	none (no result: LANA-H2B inh, IDE cell inh, Mot1-301 SUMO, HDAC3 inh)
C=CCN1C=CC(=C/C=C(/C#N)C(=O)OCC)C=C1	IDE cell inh 44, HDAC3 inh inconclusive | IDE inh confirm 63 | HEK cytotox inactive
Cc1ccc(C(=O)N2CCN(c3ncnc4c(C)csc34)CC2)cc1	IDE cell inh 19 | IDE inh confirm inactive | HEK cytotox inactive

Compound activity: PubChem BioAssay, several laboratories
